# CF NFkB inh: inhibitors of PAF-induced NF-kB signaling, primary screen, cell-based, GFP fluorescence, uHTS; KKLEB NF-kB-GFP reporter, GFP fluorescence overnight; inhibition, % at 5 µM; 360,000 compounds, 0.86% hits; AID 588850, 2011;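 active = at least 50% inhibition at 5 µM, scaled per plate between neutral and stimulator controls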;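 also: PAF is a Pseudomonas aeruginosa culture filtrate used as stimulus; plate controls were PAF-stimulated DMSO wells for no effect and unstimulated DMSO wells for full effect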
# TRPM1 prom inh: inhibitors of MITF-dependent TRPM1 promoter reporter, primary screen, cell-based, SK-MEL-5, single point, luciferase | SK-MEL-5 TRPM1 promoter luciferase, 24 h | inhibition, % at 12.5 µM | 330,000 compounds, 0.83% hits | AID 488899, 2010;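 active = mean inhibition across replicates of 60% or more, whatever share of single replicates reaches that level; inconclusive = some that reach 60%, reason not given; inactive = mean inhibition across replicates below 60%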
# Shn3 3UTR inh: reduction of Shn3 3'UTR firefly luciferase signal, primary screen, Schnurri-3 inhibitor project, cell-based, Clone20 osteoblasts, set 2. inhibition, % at 12.5 µM. Clone20 osteoblast Shn3 3'UTR firefly luciferase, 24 h. 360,000 compounds, 0.52% hits. AID 588674, 2011;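 active = mean inhibition of at least 75% with every replicate also reaching 75%; inconclusive = mean inhibition at least 75% but some replicate below; inactive = mean inhibition below 75%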;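 also: 0% = median of neutral control wells and 100% = pilot-screen positive control compound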
# HIF-2a inh: HIF-2a reporter inhibitors, primary screen, luminescence, 786-0 RCC cells. 786-0 RCC cells HIF-2a reporter, luciferase luminescence, overnight. inhibition, % at 18.8 µM. 360,000 compounds, 0.72% hits;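 active = inhibition of the luminescence signal of 40% or more relative to plate controls, in a single-dose primary screen at 18.75 µM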
# Peg3 promoter: Peg3 promoter-driven luciferase inhibitors, primary screen, cell-based, HeLa, luciferase luminescence; 360,000 compounds, 1.7% hits; AID 588405, 2011; HeLa PEG-Prom luciferase reporter, overnight; inhibition, % at 20 µM;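 active = inhibition of at least 50% at 20 µM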
# KKLEB cytotox: cytotoxicity in KKLEB CF airway cells, primary screen, cytotoxicity control for CF NF-kB inhibitor project, cell-based, uHTS, fluorescence assay plates; activity change (cytotoxicity), % at 5 µM; KKLEB CF airway cells viability, ATPlite luminescence, overnight; stronger effect = lower value; cells stimulated with P. aeruginosa culture filtrate; 360,000 compounds, 0.36% hits;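 active = corrected activity change at or below -50% at 5 µM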
# An asterisk follows results filed as active; ? = inconclusive; · = no result given; ! = repeats disagree. The list is not random: actives were taken first. Their share in the collection is about 2.7%.
SMILES,CF NFkB inh,TRPM1 prom inh,Shn3 3UTR inh,HIF-2a inh,Peg3 promoter,KKLEB cytotox
CC(C)c1ccccc1-n1c(SCC(=O)N2CCc3ccccc3C2)nc2ccccc2c1=O,8,18,96*,25,38,-7
O=C(C[C@@H]1C/C=C/CC[C@H](Cc2ccc(F)cc2)C(=O)OC[C@@H](Cc2ccccc2)NC1=O)N[C@H](CO)Cc1ccccc1,62*,91*,54,9,82*,-91*
O=C1C=CC(=O)C(CNc2ccc(C(=O)OCc3ccccc3)cc2)=C1,68*,66*,95*,24,72*,-20
C=CCSC(=S)NC1CCS(=O)(=O)C1 (stereo unspecified),37,69*,-22,31,48,-7
CC1=NC(=O)C(N=Nc2cccc(C(=O)O)c2)N1c1ccccc1 (stereo unspecified),2,81*,-7,54*,47,-1
CC(=O)c1cccc(NC(=O)C2Cc3c(-c4ccco4)ccnc3O2)c1 (stereo unspecified),14,·,15,4,7,-19
O=P(CCCCCCCCCP(=O)(c1ccccc1)c1ccccc1)(c1ccccc1)c1ccccc1,9,41,88*,14,67*,-11
O=C(Cn1ncc2c([nH]c3ccccc32)c1=O)Nc1ccc(CN2CCCCC2)cc1,1,?,-33,7,73*,-11
CCCCCCc1cc2cc(S(=O)(=O)c3ccc(F)c(Cl)c3)c(=O)oc2cc1O,60*,21,9,21,49,-72*
O=C1NC(Cc2ccc(O)cc2)c2nc3cc(Cl)ccc3c(=O)n2-c2cc3ccccc3cc21 (stereo unspecified),0,·,66,-20,57*,-9
CN(CCc1ccccc1)c1cc2c(c3c1ccn3C)C1CCC2C1 (stereo unspecified),0,·,5,-7,-2,-5
CCCn1c(NC(=O)c2ccccc2)nc2ccccc21,-10,5,-7,-65,-41,-11
COc1ccc(NC(=O)C2Cc3c(-c4ccc5c(c4)OCO5)ccnc3O2)cc1 (stereo unspecified),0,·,-8,4,23,-3
CC1(C(=O)Nc2ccc(Cl)c(Cl)c2)CCN1C(=O)CCC1CCCC1 (stereo unspecified),-1,·,11,8,23,0
COc1ccc(NC(=O)Cn2nnc(C(=O)NCc3ccccc3)c2N)cc1Cl,17,7,21,18,12,-11
COC(=O)c1ccc(/C=C2/SC(=S)N(CCCC(=O)Nc3ccc(O)cc3)C2=O)cc1,28,15,-15,58*,84*,-8
O=C(N/N=C/c1ccc(O)c2ncccc12)c1cccc(Br)c1,32,65*,91*,0,8,-12
COc1ccc(CNC(=O)CN2C(=O)C3C4C=CC(C4)C3C2=O)cc1 (stereo unspecified),15,93*,-6,0,12,0
O=C(CN(c1ccc(Br)cc1)S(=O)(=O)c1ccc(Cl)c([N+](=O)[O-])c1)NCCc1ccccc1,-27,48,27,20,65*,-8
CSc1nnc(NC(=O)c2nc(S(=O)(=O)Cc3ccccc3)ncc2Cl)s1,91*,68*,96*,3,105*,-82*
O=c1cccc(-c2ccc3ccccc3c2)o1,·,·,·,-170,·,·
Cc1nc([N+](=O)[O-])c(Br)n1CC(=O)c1ccccc1,31,-3,9,31,11,-8
NC(=O)c1cccc(Nc2nc(C(N)CCc3ccccc3)cs2)n1 (stereo unspecified),9,·,19,13,1,-18
Nc1ccc(-c2cnc(N)c(C(=O)c3cccnc3)n2)cn1,81*,36,20,20,46,10
O=C(O)c1cccc2cccc(-c3c4ccc(=O)c(O)c-4oc4c(O)c(O)ccc34)c12,-3,28,-1,34,39,13
SMILES,CF NFkB inh,TRPM1 prom inh,Shn3 3UTR inh,HIF-2a inh,Peg3 promoter,KKLEB cytotox
CC(=O)Nc1ccc(/C=C/C(=O)c2ccc3c(c2)OCCO3)cc1,-6,-1,-23,-26,-165,-13
Cc1ccc([C@H]2C[C@@H](O)[C@H](n3cc(COC(=O)c4ccccc4)nn3)CN2C(=O)c2cccs2)cc1,-23,·,-3,-2,-6,3
CNc1cc(-n2nc(C)cc2-c2ccccc2)ncn1,3,14,2,4,2,9
CN(C)CCCn1c2c3ccccc3ccc2c2oc(=O)c3ccccc3c21,-132,80*,-84,-94,97*,16
CC(=O)Nc1ccc(-c2ccnc3c2CC(C(=O)Nc2cccc(Oc4ccccc4)c2)O3)cc1 (stereo unspecified),9,·,45,0,16,-13
CCOc1ccc(CCN2C(=S)N([C@@H](CC(C)C)CN3CCCC3CN3C(=S)NC[C@@H]3Cc3ccc(O)cc3)C[C@@H]2Cc2ccccc2)cc1 (stereo partly specified),15,6,41,-10,-7,9
COc1cc(C2c3cc4c(cc3C(OC3OC5COC(c6cccs6)OC5C(O)C3O)C3COC(=O)C23)OCO4)cc(OC)c1O (stereo unspecified),33,76*,94*,7,21,10
CCc1nnc(NC(=O)c2ccncc2)s1,16,6,-17,-22,-23,1
Cc1ccccc1N1CC(=O)N(c2ccccc2C)CC1=O,1,20,-5,16,16,0
CCCCN1CC(COCc2ccccc2)Oc2cccc(Oc3cc(C)c(C)c(C)c3)c2S1(=O)=O (stereo unspecified),-14,13,90*,14,8,-2
COc1ccc(/C=C/C(=O)OCC(=O)N2c3ccccc3CC2C)c(OC)c1 (stereo unspecified),6,·,-1,-15,4,0
CSc1ncnc2c1ncn2CCCN1CCN(Cc2cccc3ccccc23)CC1,-3,·,15,-1,5,7
Cc1ccc(NC(=O)c2ncn(CCCN[C@H](C)c3cccc4ccccc34)n2)cc1C,14,60,-5,-29,85*,4
COc1ccccc1N1C(=O)c2ccccc2NC1c1ccncc1 (stereo unspecified),-12,7,-18,8,-7,8
COC(=O)c1c(C)[nH]c(C(=O)OC(C)C(=O)NC2CCCCC2C)c1C (stereo unspecified),-14,·,7,12,7,-5
O=C(Nc1nc(-c2ccccc2)cs1)c1ccc2c(c1)S(=O)(=O)c1ccccc1C2=O,50,-5,31,14,25,-57*
C=CCNc1nc(Nc2ccc([N+](=O)[O-])cc2)nc(N2CCCC2)n1,5,2,15,-4,56*,-11
Fc1cccc(Cc2c(-c3ccc(Cl)cc3)nc3ccc(Br)cn23)c1,10,·,15,-110,-25,-13
